PubChem BioAssay AID1159580 (chemical genetic matrix, 2015)
The campaign covered roughly 5,500 compounds. About 2,000 (36%) were called active. Inconclusive results (about 18%) are left out. No stated cut-off is given here; in the data, active means normalized growth mostly below about 0.91 (no sharp cut-off); inconclusive means no clear call, values can overlap the other calls; inactive means mostly above about 0.92. The list shows a part of the results.

Experiment: chemical genetic growth profiling, strain panel (AID 1159580);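 further: tested at 20 µM; growth read once vehicle control cultures reached saturation at 30 °C; 1 = growth at the plate median or of vehicle wells; lower values mean less growth of the strain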
Settings: growth OD

Measured: normalized growth

CCCN(CCC)c1c([N+](=O)[O-])cc(C(F)(F)F)cc1[N+](=O)[O-]
inactive: S. cerevisiae deletion strains, locus YJR075W, strain HOC1, active compounds read low 0.994 | S. cerevisiae deletion strains, locus YKL009W, strain mrt4, active compounds read low 1.03 | S. cerevisiae deletion strains, locus YKL068W, active compounds read low 1.01 | S. cerevisiae deletion strains, locus YKL085W, strain MDH1 (second series), active compounds read low 1 | S. cerevisiae deletion strains, locus YKL085W, strain MDH1, active compounds read low 1 | S. cerevisiae deletion strains, locus YKL160W, strain elf1, active compounds read low 1 | S. cerevisiae deletion strains, locus YKL190W, strain CNB1, active compounds read low 1.01 | S. cerevisiae deletion strains, locus YKR001C, strain vps1, active compounds read low 1.03 | S. cerevisiae deletion strains, locus YKR026C, strain gcn3, active compounds read low 0.97 | S. cerevisiae deletion strains, locus YKR091W, strain srl3, active compounds read low 0.999 | S. cerevisiae deletion strains, locus YLL001W, strain dnm1, active compounds read low 0.999 | S. cerevisiae deletion strains, locus YLL026W, active compounds read low 0.999 | S. cerevisiae deletion strains, locus YLL041C, strain sdh2, active compounds read low 1 | S. cerevisiae deletion strains, locus YLR027C, strain aat2, active compounds read low 1.01 | S. cerevisiae deletion strains, locus YLR039C, strain RIC1, active compounds read low 0.99 | S. cerevisiae deletion strains, locus YLR058C, strain SHM2, active compounds read low 1 | S. cerevisiae deletion strains, locus YLR102C, strain apc9, active compounds read low 1.01 | S. cerevisiae deletion strains, locus YLR113W, strain HOG1, active compounds read low 1.02 | S. cerevisiae deletion strains, locus YLR221C, strain rsa3, active compounds read low 1 | S. cerevisiae deletion strains, locus YLR258W, strain gsy2, active compounds read low 0.984 | S. cerevisiae deletion strains, locus YLR262C, strain YPT6 (second series), active compounds read low 0.989 | S. cerevisiae deletion strains, locus YLR262C, strain YPT6, active compounds read low 1.04 | S. cerevisiae deletion strains, locus YLR268W, strain sec22, active compounds read low 1.02 | S. cerevisiae deletion strains, locus YLR320W, strain mms22, active compounds read low 1.01 | S. cerevisiae deletion strains, locus YLR330W, strain CHS5, active compounds read low 1.02 | S. cerevisiae deletion strains, locus YLR342W, strain FKS1 (second series), active compounds read low 1.04 | S. cerevisiae deletion strains, locus YLR342W, strain FKS1, active compounds read low 1.04 | S. cerevisiae deletion strains, locus YLR357W, strain rsc2, active compounds read low 1.13 | S. cerevisiae deletion strains, locus YLR370C, strain arc18, active compounds read low 1 | S. cerevisiae deletion strains, locus YLR371W, strain rom2, active compounds read low 1.02 | S. cerevisiae deletion strains, locus YLR384C, strain iki3, active compounds read low 1.02 | S. cerevisiae deletion strains, locus YLR418C, strain cdc73, active compounds read low 1 | S. cerevisiae deletion strains, locus YML016C, strain PPZ1, active compounds read low 0.982 | S. cerevisiae deletion strains, locus YML032C, strain rad52, active compounds read low 1.02 | S. cerevisiae deletion strains, locus YML120C, strain ndi1, active compounds read low 0.985 | S. cerevisiae deletion strains, locus YML124C, strain tub3, active compounds read low 1.02 | S. cerevisiae deletion strains, locus YMR058W, strain fet3, active compounds read low 0.989 | S. cerevisiae deletion strains, locus YMR078C, strain ctf18, active compounds read low 1.02 | S. cerevisiae deletion strains, locus YMR125W, strain sto1, active compounds read low 1.01 | S. cerevisiae deletion strains, locus YMR129W, active compounds read low 1.01 | S. cerevisiae deletion strains, locus YMR205C, strain PFK2, active compounds read low 0.977 | S. cerevisiae deletion strains, locus YMR223W, strain ubp8, active compounds read low 1.01 | S. cerevisiae deletion strains, locus YMR231W, strain pep5, active compounds read low 1.01 | S. cerevisiae deletion strains, locus YMR263W, strain SAP30, active compounds read low 0.984 | S. cerevisiae deletion strains, locus YMR307W, strain GAS1, active compounds read low 0.973 | S. cerevisiae deletion strains, locus YNL067W, strain RPL9B, active compounds read low 1.01 | S. cerevisiae deletion strains, locus YNL071W, strain lat1, active compounds read low 1 | S. cerevisiae deletion strains, locus YNL128W, strain TEP1, active compounds read low 1 | S. cerevisiae deletion strains, locus YNL153C, strain GIM3, active compounds read low 0.995 | S. cerevisiae deletion strains, locus YNL183C, strain NPR1, active compounds read low 0.915 | S. cerevisiae deletion strains, locus YNL209W, strain ssb2, active compounds read low 1.02 | S. cerevisiae deletion strains, locus YNL233W, strain BNI4, active compounds read low 0.981 | S. cerevisiae deletion strains, locus YNL248C, strain rpa49, active compounds read low 1.04 | S. cerevisiae deletion strains, locus YNL250W, strain rad50, active compounds read low 1.01 | S. cerevisiae deletion strains, locus YNL271C, strain bni1, active compounds read low 1.01 | S. cerevisiae deletion strains, locus YNL298W, strain CLA4, active compounds read low 1.02 | S. cerevisiae deletion strains, locus YNL307C, strain MCK1, active compounds read low 1.01 | S. cerevisiae deletion strains, locus YNL322C, strain KRE1 (second series), active compounds read low 1 | S. cerevisiae deletion strains, locus YNL322C, strain KRE1, active compounds read low 1 | S. cerevisiae deletion strains, locus YNR049C, strain mso1, active compounds read low 1.02 | S. cerevisiae deletion strains, locus YNR052C, strain pop2, active compounds read low 1.02 | S. cerevisiae deletion strains, locus YOL006C, strain TOP1, active compounds read low 1.01 | S. cerevisiae deletion strains, locus YOL012C, strain htz1 0.879 | S. cerevisiae deletion strains, locus YOL147C, strain pex11, active compounds read low 1.01 | S. cerevisiae deletion strains, locus YOR001W, strain rrp6, active compounds read low 1.01 | S. cerevisiae deletion strains, locus YOR061W, strain CKA2, active compounds read low 1 | S. cerevisiae deletion strains, locus YOR069W, strain VPS5, active compounds read low 0.998 | S. cerevisiae deletion strains, locus YOR070C, strain gyp1, active compounds read low 0.993 | S. cerevisiae deletion strains, locus YOR080W, strain dia2, active compounds read low 1.01 | S. cerevisiae deletion strains, locus YOR083W, strain WHI5, active compounds read low 1.01 | S. cerevisiae deletion strains, locus YOR106W, strain vam3, active compounds read low 1.02 | S. cerevisiae deletion strains, locus YOR136W, strain idh2, active compounds read low 1.02 | S. cerevisiae deletion strains, locus YOR144C, strain elg1, active compounds read low 1.02 | S. cerevisiae deletion strains, locus YOR184W, strain ser1, active compounds read low 1.02 | S. cerevisiae deletion strains, locus YOR231W, strain MKK1, active compounds read low 0.986 | S. cerevisiae deletion strains, locus YOR265W, strain rbl2, active compounds read low 1.01 | S. cerevisiae deletion strains, locus YOR270C, strain vph1, active compounds read low 0.993 | S. cerevisiae deletion strains, locus YOR290C, strain snf2, active compounds read low 0.987 | S. cerevisiae deletion strains, locus YOR316C, strain cot1, active compounds read low 1.01 | S. cerevisiae deletion strains, locus YPL051W, strain arl3, active compounds read low 1.01 | S. cerevisiae deletion strains, locus YPL055C, strain LGE1, active compounds read low 1.06 | S. cerevisiae deletion strains, locus YPL078C, strain atp4, active compounds read low 0.968 | S. cerevisiae deletion strains, locus YPL106C, strain sse1, active compounds read low 1.05 | S. cerevisiae deletion strains, locus YPL240C, strain hsp82, active compounds read low 0.988 | S. cerevisiae deletion strains, locus YPL241C, strain CIN2, active compounds read low 1.01 | S. cerevisiae deletion strains, locus YPL256C, strain CLN2, active compounds read low 0.961 | S. cerevisiae deletion strains, locus YPR119W, strain clb2, active compounds read low 1.01 | S. cerevisiae deletion strains, locus YPR141C, strain kar3, active compounds read low 1 | S. cerevisiae deletion strains, locus YPR163C, strain tif3, active compounds read low 1.02 | S. cerevisiae deletion strains, locus YPR167C, strain met16, active compounds read low 1.01 | S. cerevisiae deletion strains, strain wtn01, active compounds read low 1.02 | S. cerevisiae strains, strain wild type, active compounds read low 1.01
